Screen size: about 420,000 compounds; about 50,000 (12%) were called active. Entries that show only a call come without a potency. Another 26% or so got no clear call; they are omitted. Calls follow the shape of the dose curve; as a rule, active = well fitted inhibition curve with a large enough effect; inconclusive = small, poorly fitted or top-dose-only effect; inactive = flat fitted curve, though single readings scatter. This excerpt belongs to a sample that is enriched for actives.
Test: qHTS for Inhibitors of human tyrosyl-DNA phosphodiesterase 1 (TDP1): qHTS in cells in presence of CPT; also: nearly all actives have a fitted effect of over 55% in size
Conditions: chicken DT40 Tdp1-/-;hTDP1 cells + 20 nM CPT, ATP luminescence, 48 h; series mostly up to 46.2 µM
In short: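 Chicken DT40 Tdp1-/- cells complemented with human TDP1, 400 cells/well, exposed to compounds plus 20 nM camptothecin for at least 48 h at 37 C; viability read as ATP content by CellTiter-Glo luminescence.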
Potency is read from the fitted curve at half-maximal effect.

SMILES	Potency
CCc1ccc(C2C(C#N)=C(N)Oc3n[nH]c(CC(=O)OC)c32)cc1 (stereo not given)	inactive
COC(=O)c1ccccc1C(=O)NCc1nc(N2CCCC2)c2cccc(C)c2n1	inactive
COc1ccc(-c2cnc(SCCNC(=O)c3ccc4c(c3)OCO4)[nH]2)cc1	inactive
Nc1ccc(S(=O)(=O)NC(=O)c2ccccc2)cc1	inactive
Cc1cccc(NC(=O)CN2CCN(C(=O)C3CCN(C(=O)/C=C/c4ccccc4)CC3)CC2)c1C	16.4 µM (active)
Cc1ccc(S(=O)(=O)N(CCc2ccccc2)c2ccc3c(c2)C2CC3CCN2C(=O)OCc2ccccc2)cc1 (stereo not given)	20.6 µM (active)
CCCCCNC(=O)Cc1ccc(OC)cc1	inactive
CC(C)OC(=O)CN1CCN(c2ccc(Cl)cc2)CC1	inactive
Cc1noc(C)c1NC(=O)Nc1cccc2c1O[C@H](CN(C)S(=O)(=O)c1c(C)noc1C)[C@@H](C)CN([C@H](C)CO)C2=O	inactive
COc1ccc(CCNC(=O)CN(c2ccccc2)S(=O)(=O)c2ccccc2)cc1	inactive
COc1ccc(NC(=O)c2cc(-c3ccc(C)cc3)on2)cc1	inactive
CCN(CC)CCN1C(=O)C2C(C(=O)Nc3ccc(Br)cc3)C3C=CC2(O3)C1C(=O)NC1CCCCC1 (stereo not given)	inactive
CCc1nc2ccccc2c(C(=O)OC2CCCCC2=O)c1C (stereo not given)	inactive
COc1ccc(NC(=O)CC2COc3ccccc3O2)c(OC)c1 (stereo not given)	inactive
c1ccc(-c2nc(NCc3ccco3)c3ccccc3n2)cc1	16.4 µM (active)
N#C/C(=C\c1ccc(O)c(O)c1)C(=O)NCc1ccccc1	29.9 µM (active)
Cc1ccc(C(NC(=O)C2CCN(CCOc3ccc(Cl)cc3Cl)CC2)c2ccccn2)cc1 (stereo not given)	25.9 µM (active)
CC(NCc1cccs1)C(=O)Nc1cc(Cl)cc(Cl)c1 (stereo not given)	inactive
Cc1ccc(C(CC(=O)O)Nc2nc(N3CCCCC3)nc(N3CCCCC3)n2)cc1 (stereo not given)	inactive
CC(C)(C)n1nnnc1C(c1ccc(F)cc1)N1CCN(Cc2ccc3c(c2)OCO3)CC1 (stereo not given)	inactive
COc1cc(/C=N/n2c(C)n[nH]c2=S)ccc1OCc1ccccc1	inactive
CC(=O)Nc1cccc([N+](=O)[O-])c1	inactive
CCc1cc(=O)oc2c(C)c(OCC(=O)NCCN3CCOCC3)ccc12	23.1 µM (active)
CC(C)C[C@H](NC(=O)N1CCn2c1nc1ccccc12)C(=O)NC1CC1	inactive
CCc1cc2c(cc3c(=O)n(CC(=O)N4CCN(c5cc(Cl)ccc5C)CC4)ncn32)s1	inactive
CS(=O)(=O)Nc1cccc(-c2cn3ccccc3n2)c1	inactive
O=C(NCc1ccco1)c1cccn2c(=O)c3c4c(sc3nc12)CCCC4	9.2 µM (active)
CC(=O)N1C(=O)/C(=C2\SC(=S)N(NC(=O)c3ccc(O)cc3)C2=O)c2ccccc21	inactive
Cc1nc2ccccc2c2oc(C(=O)NCCCN3CCC(C)CC3)cc12	inactive
COc1ccc(CCNc2nc3c(-c4cccc(F)c4)nnn3c3ccccc23)cc1OC	inactive
